# Bioassay records as filed in PubChem BioAssay.
# In the library only some 1.6% were active in any assay of this set; here they are far more common.
# VLA-4 inh: inhibition in a human VLA-4 binding assay | P13612 | VLA-4 expressing cells, ligand binding flow cytometry | inhibition, % (about 7 µM as worked out from the volumes in the protocol) | actives 0.2% (n = 330,000) | AID 2557; in the data active means inhibition above about 50%
# PKA-R1A act: PKA-R1A complex activation; PKA-R1A dissociation, Cy5-IP20 fluorescence polarization; scaled: DMSO 0%, 113 µM cGMP 100%; activation, % at 11.4 µM; actives 0.083% (n = 340,000);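 active means percent activation above the mean of all tested compounds plus 3 SD, cut at about 19% in these data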;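 further: higher means more PKAc released from R1A so a rise in polarization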
# PKA-R2B act: activators of human PKA-R2B complex. P22694+P31323. PKA-R2B holoenzyme dissociation, Cy5-IP20 fluorescence polarization; R2B truncated from residue 108, S112A mutant; 0% DMSO only, 100% 113 µM cGMP. activation, % at 11.4 µM. actives 0.079% (n = 340,000). AID 504700;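 active means activation above a cutoff set at the mean over all compounds plus 3 SD, cut at about 18% in these data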;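 further: higher means more holoenzyme dissociation and a rise in polarization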
# Target sequence (P31323 whole entry, looked up, other chains not shown, the tested form may be a part): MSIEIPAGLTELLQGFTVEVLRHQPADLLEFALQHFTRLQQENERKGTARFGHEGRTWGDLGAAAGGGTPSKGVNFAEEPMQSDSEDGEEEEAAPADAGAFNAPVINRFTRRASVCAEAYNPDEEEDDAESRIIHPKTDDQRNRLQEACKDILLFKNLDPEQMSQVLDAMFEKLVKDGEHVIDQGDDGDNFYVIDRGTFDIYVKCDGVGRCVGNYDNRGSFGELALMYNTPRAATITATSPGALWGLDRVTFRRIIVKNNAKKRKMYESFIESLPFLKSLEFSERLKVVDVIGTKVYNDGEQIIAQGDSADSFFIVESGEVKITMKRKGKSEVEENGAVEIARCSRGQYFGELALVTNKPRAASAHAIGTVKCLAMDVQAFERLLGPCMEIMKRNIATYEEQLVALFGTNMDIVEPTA
# CendR NRP1 mod: alters CendR peptide binding to human NRP-1. O14786. FAM-RPARPAR peptide binding to NRP-1, fluorescence polarization. inhibition, % at 25 µM. actives 0.85% (n = 360,000). AID 602438;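 active means inhibition or corrected inhibition above about 18%, plus a signal ratio from 0.5 to 1.5, limit read from the data, passing the limit was not always enough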
# ATG4B inhibitor: inhibitors of human ATG4B cysteine protease | ATG4B cleavage of LC3-PLA2, NBD-HPC fluorescence, 1 h | actives 0.51% (n = 340,000) | inhibition, % at 8.33 µM; in the data active means inhibition above about 40%
# The depositor's hits bear a star; . = no result given.
SMILES,VLA-4 inh,PKA-R1A act,PKA-R2B act,CendR NRP1 mod,ATG4B inhibitor
COc1ccc(CNc2nn3c(-c4cccc(C(=O)N(C)C)c4)cnc3s2)cc1,.,.,.,30*,.
c1cc(CNc2ccc3c(c2)OCO3)ccn1,-5,14,-6,30*,-12
O=[N+]([O-])c1c(Nc2ccccc2O)ccc2nonc12,-9,-6,-3,25*,2
CC(C)[C@H]1C=C(C(=O)O)O[C@@H](OCCCCO)C1,.,-3,6,26*,-14
COc1ccc(-c2csc(NC(CO)c3nc4ccccc4n3CCOCCO)n2)cc1 (stereo not drawn),-7,-5,-1,-10,-13
Cc1nc(Cc2nnc(SC(C)C(=O)N3c4ccccc4NC(=O)C3(C)C)o2)cs1 (stereo not drawn),16,-15,-2,3,-1
Cc1ccc(NC(=S)Nc2cccc3ccccc23)cc1,-16,-4,-2,28*,-5
COCCNC(=O)/C(C#N)=C/c1ccccc1Br,14,2,9,-6,-3
Nc1ccc(N2CCCCC2)c(S(=O)(=O)Nc2ccccc2Cl)c1,14,-11,-2,-5,27
NC(=O)C1CCN(c2nc(-c3ccc4occc(=O)c4c3)cs2)CC1,2,6,-7,25*,-4
Cc1ccc(/C(N)=N/OC(=O)N2c3ccccc3Sc3ccccc32)cc1,7,2,-11,0,24
Cc1cc2c(cc1C)-n1nnnc1C(N1CCN(c3ccccc3F)CC1)C(=O)N2 (stereo not drawn),.,.,.,2,.
CC[C@@H]1C=C(C(=O)O)[C@H](c2ccc(F)cc2)N1S(=O)(=O)c1ccc(C)cc1,25,-4,-6,2,0
Cc1[nH]c2c(Cl)cccc2c(=O)c1CN1CCCC1,3,4,1,20*,-20
Cc1ccccc1OCC(=O)OCC(=O)c1c[nH]c2ccccc12,-2,-6,-12,-9,0
C=C1CSc2nc(=O)c3c4c(sc3n21)CCCC4,-7,-12,-4,-2,9
Cc1ccc(S(=O)(=O)CCC(=O)c2ccc(F)cc2)cc1,-7,-1,-4,16,5
CCOC(=O)c1cc(-c2ccccc2)sc1NC(=S)Nc1cccc(C)n1,19,-6,2,43*,-12
OCCOCCn1c(CCNc2nc(-c3ccc(Cl)cc3)cs2)nc2cc(Cl)c(Cl)cc21,32,0,-11,36*,-13
NC(=O)C1CCN(c2nc(-c3ccccc3C(F)(F)F)cs2)CC1,8,0,-8,30*,13
COc1ccc(CN2C(=O)C(CC(=O)NCCCCc3ccccc3)CC(C(=O)N(C)C)=C2C)cc1 (stereo not drawn),.,8,-5,-1,.
COc1ccc(C(O)c2nc(-c3ccc4ccccc4c3)cs2)cc1 (stereo not drawn),.,.,.,33*,.
COc1ccccc1N(CC(=O)NC1CCCC1)C(=O)CCC(=O)Nc1ccccn1,5,4,0,21*,1
Cc1cc(NC2=CC(=O)C(=O)c3ccccc32)no1,.,4,-3,28*,4
COc1ccc(C=CC(O)CCN2CCC3CCC(C3)C2)cc1 (stereo not drawn),.,9,-8,24*,-7
SMILES,VLA-4 inh,PKA-R1A act,PKA-R2B act,CendR NRP1 mod,ATG4B inhibitor
CCNC(=O)NC(=O)CSc1ccccc1F,4,0,6,35*,-1
C[n+]1cccc2cccc([O-])c21,.,-4,-9,28*,-7
COc1cc(NC(=O)C/C(C)=N/NC(=O)c2ccccn2)c(OC)cc1Cl,-4,-12,-11,23*,0
C=CCC(=O)N1CCC(n2nccc2NC(=O)CCOc2ccccc2)CC1,-1,-8,2,28*,-9
CCOc1ccc(NC(=S)N2CCC(C(N)=O)CC2)cc1,27,-11,-13,1,-3
Cc1c(C(=O)NCc2cccs2)sc(=O)n1Cc1ccc(S(=O)(=O)N(C)C)cc1,.,.,.,13,.
CC(C)(C)c1ccc(C(=O)NNC(=O)CCC(=O)Nc2ccccc2)cc1,2,0,-5,13,-10
Cn1nccc1C(=O)N(CCN1CCCCC1)CC1CCCN(C2CCCC2)C1 (stereo not drawn),5,-2,-6,11,-1
O=C(Nc1nnc(SCc2ccccc2)s1)C1=COCCO1,7,7,-7,24*,4
Cc1nc2ccccc2n1C(C)c1nc2ccccc2n1CC(=O)c1ccc(OC(F)(F)F)cc1 (stereo not drawn),.,.,.,5,.
CC(=O)OCCNc1cc(SCc2ccco2)c2nonc2c1[N+](=O)[O-],-4,-4,-16,27*,-4
O=C(CSc1nnc(CN2CCOCC2)n1-c1ccc(Cl)cc1)Nc1cc(Cl)ccc1O,-8,5,-11,21*,0
CCOc1ccc(OCCN2CCCCC2)cc1,4,-4,0,-16,0
Cc1cc(N=Nc2c(O)c3ccccc3[nH]c2=O)ccc1N=Nc1ccc(C(=O)N(C)C)cc1,.,9,-4,23*,0
Cc1ccc(C(=O)NCC(=O)OCC(=O)c2ccc3c(c2)NC(=O)CO3)cc1,13,-3,4,31*,-7
COc1ccc(-c2cc(C(F)(F)F)nc(SCC(=O)NCCN3CCOCC3)n2)cc1OC,-10,9,-7,31*,-5
Cc1ccccc1/C=C/c1nc2ccccc2c(=O)n1CCc1ccccc1,-18,-10,-5,40*,9
Cc1ccc(NC(=O)C2CCCN2C(=O)NC2CCCCC2)cc1F (stereo not drawn),-2,-1,-10,-1,0
CCOc1ccc(/C=C/C(=O)N(CC)CC(=O)Nc2c(F)cccc2F)cc1OC,.,-3,-6,22*,.
CCc1ccccc1NC(=O)Nc1cc(F)ccc1F,10,0,0,-2,21
COc1ccc(S(=O)(=O)Nc2ccccc2OC)cc1C,7,2,-4,2,-5
CCc1noc(C)c1C(=O)N1CCN(S(=O)(=O)c2ccccc2C(F)(F)F)CC1,-33,-1,2,-12,-7
CCN1CCN(c2ncc(C(=O)Nc3cc(Cl)c(OC)cc3OC)c3ccccc23)CC1,.,2,-2,-17,-12
O=[N+]([O-])c1cc(-c2nc3nc4ccccc4nc3n2CCc2ccccc2)cc([N+](=O)[O-])c1,-13,-8,-6,28*,4
CCOC(=O)/C=C/c1ccc2c(c1)S(=O)(=O)N(c1cccc(OC)c1)[C@H]2CC(=O)OCC,2,-5,-1,28*,-1
COc1ccc(/C=C2\C(=O)OCc3cc(OC)c(OC)cc32)cc1OC,10,-7,-12,25*,2
